An excerpt weighted towards active compounds, which were near 20% of everything screened.
Pf growth 96h – P. falciparum growth inhibition at 96 hour, primary screen for plastid delayed-death inhibitors | Potency, µM (series often up to 28.7 µM), inactives show at the top dose activity change, negative = inhibition, hits mostly inhibitors | P. falciparum luciferase reporter growth, 96 h | AID 504834 | 320,000 tested, 6.9% active; also: potency is read from the fitted curve at half-maximal effect; % is scaled to controls: 0 for no effect and ±100 for the full control effect
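P. falciparum expressing integrated firefly luciferase, in erythrocytes at 2% hematocrit, 0.05% parasitemia, incubated with compounds 96 h at 37 C, 5% CO2. Growth inhibition read as loss of luminescence; two-generation exposure targets delayed-death apicoplast inhibitors.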
CHX counter – counter-screen for Shiga toxin inhibitors: cycloheximide protein synthesis inhibition; cell reporter, cycloheximide protein synthesis inhibition counterscreen; max response, %; 300,000 tested, 12% active; in the data active = max response mostly above about 13%, no sharp cut-off; inactive = mostly below about 14%; also: read at 38.3 µM for the half of the compounds with a filed dose; 0% is about no effect
HCMV antiviral – blocks human cytomegalovirus replication | 410,000 tested, 4.5% active | AID 1259415 | HFF cells, HCMV-luciferase reporter, 72 h; stronger effect = lower value | activity change, negative = inhibition, % at 57.5 µM; in the data active = activity change below about -60%; inconclusive = no clear call, values can overlap the other calls; inactive = above about -39%; also: % is scaled to controls: 0 for no effect and ±100 for the full control effect
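After 16 h attachment at 37C, HFF cells received test compound and HCMV-luciferase (1 PFU/cell); reporter luminescence read 72 h later, data normalized against buffer-only and known inhibitor Salinomycin.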
Pf growth 48h – inhibits P. falciparum growth in the first generation, 48 h. Potency, µM (titrated, usually from 28.7 µM), inactives show top-dose activity change, negative = inhibition, hits mostly inhibitors. 310,000 tested, 5.9% active. AID 504832. P. falciparum luciferase growth in erythrocytes, 48 h; also: potency is read from the fitted curve at half-maximal effect; % is scaled to controls: 0 for no effect and ±100 for the full control effect
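Read-out is firefly luciferase luminescence from an integrated reporter in P. falciparum, so falling signal marks reduced parasite growth. Infected erythrocytes were at 2% hematocrit and 0.1% parasitemia (final) in Albumax-supplemented RPMI 1640.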
Shiga toxin inh – Shiga toxin inhibition. Vero cells, Shiga toxin protein synthesis inhibition reporter. inhibition, % at 38.7 µM. 290,000 tested, 9.2% active. AID 2315; in the data active = inhibition mostly above about 28%, no sharp cut-off; inactive = mostly below about 43%; also: 0% is about no effect
Active calls of the source: *; ? = inconclusive; / = no result shown; + = active, no number. Unless noted, calls follow the shape of the dose curve; as a rule, active = well fitted inhibition curve with a large enough effect; inconclusive = small, poorly fitted or top-dose-only effect, or another doubt; inactive = no such curve, though single readings can be large or run the other way.

SMILES	Pf growth 96h	CHX counter	HCMV antiviral	Pf growth 48h	Shiga toxin inh
C=CCc1cccc2cc(-c3nc4ccc(C)cc4[nH]3)c(=O)oc12	/	36*	47	/	91*
COc1ccc(OC)c(Nc2cc(C)c3ccccc3n2)c1	?	-4	-4	25%	-7
CCOc1ccc(Br)cc1CNc1ccc2c(c1)OCCO2	-8%	23*	-65*	-21%	43
Cc1ccc(NC(=O)[C@@H](C)NC(=O)[C@@H]2Cc3ccccc3CN2)cc1	14%	24*	/	1%	22
COc1ccc(NC(=O)c2nc(S(=O)(=O)Cc3ccc(C)cc3)ncc2Cl)cc1	/	/	-97*	/	/
CN1CCC[C@@H]1CCNC(=O)c1c(-c2ccc3c(c2)OCO3)noc1-c1ccsc1	/	/	-75*	/	/
Cc1cc(C(=O)COC(=O)c2n[nH]c3ccccc23)c(C)n1C	-27%	47*	115	108%	62*
O=C(CCCCCNc1nc(=S)[nH]c2ccccc12)NCCc1ccccc1	0%	-2	-31	-12%	-9
O=S1(=O)N[C@@H](Cc2ccccc2)COc2cccc(NCCO)c21	/	/	-17	/	/
Cc1nc2ccc(C(=O)c3ccccc3)cc2[nH]1	100%	34*	73	139%	53*
CC(C)OC(=O)CSc1nnc(-c2cnccn2)n1C	10µM*	4	3	4%	11
Clc1ccc2c(NCc3ccccn3)ccnc2c1	0.47µM*	-3	-72*	0.66µM*	-13
CC(=O)N1c2ccc(S(=O)(=O)N(C)CC(=O)NCc3ccccc3)cc2CC1C (centres undefined)	?	1	12	-8%	-3
C[C@H]1CN([C@@H](C)CO)C(=O)CCCn2nncc2CO[C@@H]1CN(C)C(=O)Cc1ccccc1	/	/	-10	/	/
COc1ccc(N(CC(=O)N2CCCCCC2)S(C)(=O)=O)cc1Cl	-29%	2	-21	?	12
COc1ccc(NC(=O)C2Cc3c(-c4ccc5c(c4)OCO5)ccnc3O2)cc1OC (centres undefined)	/	/	-90*	/	/
Cc1ccc(Cl)cc1NC(=O)Cn1cc2c(n1)CCCC2	2.1µM*	-6	-4	/	-17
O=C(Nc1ccc(N2CCN(C(=O)c3cccs3)CC2)cc1)c1ccc([N+](=O)[O-])o1	9.3µM*	-9	/	?	-23
CCCOc1ccc(CNC(=S)NCc2ccc(OC(C)C)cc2)cc1	?	1	-35	-12%	-13
Cc1cc(NC(=O)c2ccc(C)c(C)c2)no1	?	37*	84	0%	/
CCOC(=O)c1ccc(NC(=O)c2ncn3c2C(=O)NC[C@@H]3C)cc1	/	/	-22	/	/
O=C(CCCn1nnnc1CN1CCOCC1)N1CCC(c2ccc(F)cc2)C1 (centres undefined)	7.4µM*	7	-9	-36%	-23
Cc1ccc(S(=O)(=O)N2CCOCC2)cc1NC(=O)CNC1CCCC1	11%	0	2	20%	26
CN(CC(=O)Nc1ccccc1Br)C(=O)c1cccn1C	-28%	/	-24	-3%	/
CC(=O)NC(=S)NNC(=O)COc1ccc([N+](=O)[O-])cc1	?	-1	-25	10%	-18
SMILES	Pf growth 96h	CHX counter	HCMV antiviral	Pf growth 48h	Shiga toxin inh
COc1ccc(-c2nc3c(C#N)c[nH]n3c2NC2CCCCC2)c(OC)c1	/	/	9	/	/
Cc1ccc2cc(C#N)c(N3CCN(C(=O)c4ccccc4)CC3)nc2c1	?	-6	?	?	-19
COc1ccc(C(=O)NCc2ccc3c(c2)CCN3C(=O)c2ccccc2)cc1	/	/	1	/	/
CCOC(=O)N1CCC(Nc2c([N+](=O)[O-])cc(C(=O)O)cc2[N+](=O)[O-])CC1	6%	-2	21	15%	-7
O=C1CCCc2[nH]c3cccc(/C(=C/c4ccccc4)c4ccccc4)c3c21	12µM*	-3	-32	-16%	1
CCOC(=O)c1cnc(SC)nc1N	-10%	17*	49	/	-3
O=C(COc1ccccc1)Nc1nnc(-c2ccc(F)cc2)o1	12µM*	9	-37	22%	24
O=C(O)c1c(-c2ccccc2)oc2ccc(OCc3ccc(Cl)c(Cl)c3)cc12	/	/	27	/	/
CCOc1cccc(C(=O)Nc2cc(C)c(O)c(-c3nc4ncccc4o3)c2)c1	/	/	-24	/	/
CCCCCc1c(CC)ncn1CCc1ccccc1OC	/	/	-110*	/	/
CCOc1ccccc1N(C(=O)Nc1ccc(Cl)cc1)C1=NC(C)CS1 (centres undefined)	28%	25*	-24	5%	82*
Cc1cccc2c1-c1sc(C(=O)Nc3cccnc3)cc1CO2	-5%	19*	?	?	42*
COCCOC(=O)C1=C(C)NC(=O)NC1c1ccc(-c2ccc(F)cc2)o1 (centres undefined)	?	10	?	-14%	1
COCCn1c(=S)[nH]c2cc(C(=O)NCc3ccccc3)ccc2c1=O	/	/	-22	/	/
O=C(NCc1cccc(Cl)c1)c1ccc(NC(=O)N2CC3CCCN3c3ccccc32)cc1 (centres undefined)	/	/	4	/	/
CCN(C(=O)COC(=O)/C=C/c1c(C)nn(-c2ccccc2)c1C)c1c(N)n(Cc2ccccc2)c(=O)[nH]c1=O	/	/	-17	/	/
COc1cc(/C=N/N2C(C)CCCC2C)cc(Br)c1O (centres undefined)	0%	1	-29	-19%	-3
CCC(Sc1ncnc2sc3c(c12)CCCC3)C(=O)OCC(C)C (centres undefined)	/	/	-5	/	/
O=C(CCN1C(=O)/C(=C/c2ccccc2Cl)SC1=S)Nc1ccccc1C(=O)O	26%	14	-28	2%	21
Cc1ccc(NC(=O)CCSc2ccccn2)cc1	237%	59*	-12	198%	+
O=C(Nc1ccccc1C(=O)O)/C(=C/c1ccc([N+](=O)[O-])cc1)NC(=O)c1ccc(Br)o1	79%	4	2	2%	26
CCO[C@@H]1OC(C(=O)NCc2nc3ccccc3[nH]2)=C[C@H](c2ccc(C(F)(F)F)cc2)[C@H]1CCCO	12µM*	1	-13	?	-17
COc1ccc2c(c1)c(=O)oc1cc(OC(C(=O)O)c3ccccc3)ccc12 (centres undefined)	5%	-3	10	8%	-12
CNC(=S)N1CCc2cc(OC)c(OC)cc2C1COc1ccc(OC)cc1 (centres undefined)	?	2	272	?	-3
CCOC(=O)N1CCN(Cc2nc3cc(NC(=O)CC)ccc3n2C(C)C)CC1	/	/	-9	/	/
CCN(c1ccccc1)S(=O)(=O)c1ccc2c(c1)CC(C)N2C(=O)C1CC1 (centres undefined)	4.1µM*	5	0	?	3
CCCNC(=O)c1c(N)n(-c2cc(OC)cc(OC)c2)c2nc3ccccc3nc12	10µM*	-2	-17	?	0
COC(=O)CC1C(=O)NC(C)=C1C(=O)OC (centres undefined)	-6%	-1	/	-4%	-2
O=S(=O)(c1cccc2ccccc12)N1CCN(c2ccc(Cl)c(Cl)c2)CC1	/	/	-1	/	/
